From PubChem BioAssay (EPA / NIEHS)
Active and inactive are the calls of the source. Rule for the calls: active = hit-call score of the fitted dose curve at least 0.9, where 1 is the maximum; inactive = score below 0.9.

Assays:
[1] = read-out: Human Leukocyte Antigen - DR isotype (HLADR), HLA-DRA (gene 3122); experiment: BSK_CASM3C_HLADR: BioMAP Diversity Plus: CASM3C Assay for Human Leukocyte Antigen - DR isotype (HLADR) Biomarker Activity (AID 2283043); conditions: primary human coronary artery smooth muscle cells; actives raise or lower the signal;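 note: cell-surface HLA-DR protein level quantified by ELISA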
[2] = read-out: Macrophage colony-stimulating factor (MCSF), CSF1 (gene 1435); experiment: BSK_CASM3C_MCSF: BioMAP Diversity Plus: CASM3C Assay for Macrophage colony-stimulating factor (MCSF) Biomarker Activity (AID 2283044); conditions: primary human coronary artery smooth muscle cells; actives raise or lower the signal;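 note: M-CSF protein amount quantified by ELISA after 24 h exposure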
[3] = read-out: Low-density lipoprotein receptor (LDLR), LDLR (gene 3949); experiment: BSK_CASM3C_LDLR: BioMAP Diversity Plus: CASM3C Assay for Low-density lipoprotein receptor (LDLR) Biomarker Activity (AID 2283045); conditions: primary human coronary artery smooth muscle cells; actives raise or lower the signal;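 note: LDLR protein level on the cell surface quantified by ELISA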
[4] = read-out: Monocyte Chemoattractant Protein-1 (MCP1), CCL2 (gene 6347); experiment: BSK_CASM3C_MCP1: BioMAP Diversity Plus: CASM3C Assay for Monocyte Chemoattractant Protein-1 (MCP1) Biomarker Activity (AID 2283046); conditions: primary human coronary artery smooth muscle cells; actives raise or lower the signal;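 note: MCP-1 level quantified by ELISA 24 h after dosing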
[5] = BSK_CASM3C_Proliferation: Cell Proliferation Assessment in the BioMAP Diversity Plus: CASM3C Assay (AID 2283047); conditions: primary human coronary artery smooth muscle cells;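 note: sulforhodamine B total protein stain as relative cell number at 560 nm; sub-confluent cells exposed 48 h before staining; fitted both ways against DMSO so gain or loss of cell number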
[6] = read-out: Monokine induced gamma interferon (MIG), CXCL9 (gene 4283); experiment: BSK_CASM3C_MIG: BioMAP Diversity Plus: CASM3C Assay for Monokine induced gamma interferon (MIG) Biomarker Activity (AID 2283048); conditions: primary human coronary artery smooth muscle cells; actives raise or lower the signal;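 note: MIG protein level measured by ELISA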
[7] = read-out: serum amyloid A (SAA), SAA1 (gene 6288); experiment: BSK_CASM3C_SAA: BioMAP Diversity Plus: CASM3C Assay for serum amyloid A (SAA) Biomarker Activity (AID 2283049); conditions: primary human coronary artery smooth muscle cells; actives raise or lower the signal;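 note: SAA protein level quantified by ELISA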
[8] = BSK_CASM3C_SRB: Viability Assessment in the BioMAP Diversity Plus: CASM3C Assay (AID 2283050); conditions: primary human coronary artery smooth muscle cells;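 note: cells exposed to compound for 24 h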
[9] = read-out: Thrombomodulin, THBD (gene 7056); experiment: BSK_CASM3C_Thrombomodulin: BioMAP Diversity Plus: CASM3C Assay for Thrombomodulin Biomarker Activity (AID 2283051); conditions: primary human coronary artery smooth muscle cells; actives raise or lower the signal;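 note: thrombomodulin protein level measured by ELISA 24 h after dosing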
[10] = read-out: Tissue Factor, F3 (gene 2152); experiment: BSK_CASM3C_TissueFactor: BioMAP Diversity Plus: CASM3C Assay for Tissue Factor Biomarker Activity (AID 2283052); conditions: primary human coronary artery smooth muscle cells; actives raise or lower the signal;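 note: cell surface tissue factor protein level read by ELISA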
[11] = read-out: Interferon-gamma inducible Protein 10 (IP10), CXCL10 (gene 3627); experiment: BSK_hDFCGF_IP10: BioMAP Diversity Plus: hDFCGF Assay for Interferon-gamma inducible Protein 10 (IP10) Biomarker Activity (AID 2283053); conditions: primary human foreskin fibroblasts; actives raise or lower the signal
Procedure, shortened: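 Primary human foreskin fibroblasts exposed to chemicals for 24 h. IP-10 measured by ELISA; changes fitted bidirectionally against DMSO baseline.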

[12] = read-out: Urokinase-type plasminogen activator receptor (uPAR), PLAUR (gene 5329); experiment: BSK_CASM3C_uPAR: BioMAP Diversity Plus: CASM3C Assay for Urokinase-type plasminogen activator receptor (uPAR) Biomarker Activity (AID 2283054); conditions: primary human coronary artery smooth muscle cells; actives raise or lower the signal;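 note: cell-surface uPAR protein level quantified by ELISA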
[13] = read-out: Vascular cell adhesion molecule 1 (VCAM1), VCAM1 (gene 7412); experiment: BSK_CASM3C_VCAM1: BioMAP Diversity Plus: CASM3C Assay for Vascular cell adhesion molecule 1 (VCAM1) Biomarker Activity (AID 2283055); conditions: primary human coronary artery smooth muscle cells; actives raise or lower the signal;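 note: VCAM-1 protein level quantified by ELISA on the cells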
[14] = read-out: Collagen III, COL3A1 (gene 1281); experiment: BSK_hDFCGF_CollagenIII: BioMAP Diversity Plus: hDFCGF Assay for Collagen III Biomarker Activity (AID 2283056); conditions: primary human foreskin fibroblasts; actives raise or lower the signal
Procedure, shortened: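 ELISA read-out of collagen III from human skin fibroblast cultures sampled 24 h post-dosing. Values were derived by bidirectional fitting relative to the DMSO vehicle control.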

[15] = read-out: Epidermal growth factor receptor (EGFR), EGFR (gene 1956); experiment: BSK_hDFCGF_EGFR: BioMAP Diversity Plus: hDFCGF Assay for Epidermal growth factor receptor (EGFR) Biomarker Activity (AID 2283057); conditions: primary human foreskin fibroblasts; actives raise or lower the signal
Procedure, shortened: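 Primary human foreskin fibroblasts (hDFCGF system), sampled 24 h after dosing; EGFR quantified by ELISA. Bidirectional fit relative to DMSO baseline; SRB total-protein staining in parallel cultures for cytotoxicity.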

[16] = read-out: Interleukin-8 (IL8), CXCL8 (gene 3576); experiment: BSK_hDFCGF_IL8: BioMAP Diversity Plus: hDFCGF Assay for Interleukin-8 (IL8) Biomarker Activity (AID 2283058); conditions: primary human foreskin fibroblasts; actives raise or lower the signal
Procedure, shortened: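 Cells used are human skin primary fibroblasts. Chemical is added, cultures run 24 h, then IL-8 is quantified by ELISA, and gain or loss versus DMSO control is fitted in both directions.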

[17] = BSK_hDFCGF_Proliferation: Cell Proliferation Assessment in the BioMAP Diversity Plus: hDFCGF Assay (AID 2283059); conditions: primary human foreskin fibroblasts;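 note: curves fitted for both rise and fall of signal versus DMSO baseline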
Procedure, shortened: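 Steps: dose primary human dermal fibroblasts (foreskin); […] fix in 10% TCA; stain with 0.1% SRB; read 560 nm; fit gain or loss of signal against DMSO.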

[18] = read-out: Macrophage colony-stimulating factor (MCSF), CSF1 (gene 1435); experiment: BSK_hDFCGF_MCSF: BioMAP Diversity Plus: hDFCGF Assay for Macrophage colony-stimulating factor (MCSF) Biomarker Activity (AID 2283060); conditions: primary human foreskin fibroblasts; actives raise or lower the signal
Procedure, shortened: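 Primary human foreskin fibroblasts dosed with chemical; 24 h later, M-CSF quantified by ELISA; curves fitted in both directions vs DMSO negative control.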

[19] = read-out: TIMP metallopeptidase inhibitor 1 (TIMP1), TIMP1 (gene 7076); experiment: BSK_hDFCGF_TIMP1: BioMAP Diversity Plus: hDFCGF Assay for TIMP metallopeptidase inhibitor 1 (TIMP1) Biomarker Activity (AID 2283062); conditions: primary human foreskin fibroblasts; actives raise or lower the signal
Procedure, shortened: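 Human skin fibroblasts (primary), hDFCGF system; compound exposure 24 h; TIMP-1 by ELISA; bidirectional fit vs DMSO negative control; overt cytotoxicity by SRB in parallel wells.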

[20] = read-out: Monokine induced gamma interferon (MIG), CXCL9 (gene 4283); experiment: BSK_hDFCGF_MIG: BioMAP Diversity Plus: hDFCGF Assay for Monokine induced gamma interferon (MIG) Biomarker Activity (AID 2283063); conditions: primary human foreskin fibroblasts; actives raise or lower the signal
Procedure, shortened: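 Chemicals were added to primary human foreskin fibroblast cultures, which were sampled 24 h later. MIG levels were then quantified by ELISA and responses fitted in both directions relative to DMSO.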

[21] = read-out: Matrix Metallopeptidase 1 (MMP1), MMP1 (gene 4312); experiment: BSK_hDFCGF_MMP1: BioMAP Diversity Plus: hDFCGF Assay for Matrix Metallopeptidase 1 (MMP1) Biomarker Activity (AID 2283064); conditions: primary human foreskin fibroblasts; actives raise or lower the signal
Procedure, shortened: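 Primary human foreskin fibroblasts exposed to chemicals for 24 h; MMP1 measured by ELISA. Cytotoxicity tracked by SRB staining in parallel cultures; bidirectional fit relative to DMSO.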

[22] = read-out: Plasminogen activator inhibitor-1 (PAI1), SERPINE1 (gene 5054); experiment: BSK_hDFCGF_PAI1: BioMAP Diversity Plus: hDFCGF Assay for Plasminogen activator inhibitor-1 (PAI1) Biomarker Activity (AID 2283066); conditions: primary human foreskin fibroblasts; actives raise or lower the signal
Procedure, shortened: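 Human foreskin fibroblast primary cells, 24 h chemical exposure; PAI-1 measured by ELISA. Bidirectional fitting relative to DMSO; parallel cultures stained with SRB for total protein to flag overt cytotoxicity.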

[23] = read-out: Intercellular Adhesion Molecule 1 (ICAM1), ICAM1 (gene 3383); experiment: BSK_KF3CT_ICAM1: BioMAP Diversity Plus: KF3CT Assay for Intercellular Adhesion Molecule 1 (ICAM1) Biomarker Activity (AID 2283067); conditions: primary human keratinocytes with fibroblasts; actives raise or lower the signal
Procedure, shortened: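 ICAM-1 levels are measured by ELISA 24 h after dosing a primary human co-culture of keratinocytes and foreskin fibroblasts. Activity in either direction is fitted relative to DMSO vehicle.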

[24] = read-out: Interferon-gamma inducible Protein 10 (IP10), CXCL10 (gene 3627); experiment: BSK_KF3CT_IP10: BioMAP Diversity Plus: KF3CT Assay for Interferon-gamma inducible Protein 10 (IP10) Biomarker Activity (AID 2283068); conditions: primary human keratinocytes with fibroblasts; actives raise or lower the signal
Procedure, shortened: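 KF3CT co-culture (keratinocytes + foreskin fibroblasts), 24 h compound, IP-10 by ELISA; bidirectional fit vs DMSO baseline.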

[25] = BSK_KF3CT_SRB: Viability Assessment in the BioMAP Diversity Plus: KF3CT Assay (AID 2283069); conditions: primary human keratinocytes with fibroblasts;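 note: total protein by sulforhodamine B staining as a cytotoxicity measure; read 24 h after compound addition; fitted for both signal gain and loss against DMSO baseline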
Procedure, shortened: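 Human keratinocyte and foreskin fibroblast co-culture exposed to chemical for 24 h. Total protein measured in parallel cultures by 0.1% sulforhodamine B staining after 10% TCA fixation, read at 560 nm; bidirectional fit relative to DMSO.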

[26] = read-out: TIMP metallopeptidase inhibitor 2 (TIMP2), TIMP2 (gene 7077); experiment: BSK_KF3CT_TIMP2: BioMAP Diversity Plus: KF3CT Assay for TIMP metallopeptidase inhibitor 2 (TIMP2) Biomarker Activity (AID 2283071); conditions: primary human keratinocytes with fibroblasts; actives raise or lower the signal
Procedure, shortened: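 Co-culture of human primary keratinocytes and foreskin fibroblasts, measured 24 h after chemical dosing. TIMP-2 quantified by ELISA and fitted in both directions relative to DMSO. Cytotoxicity checked in parallel cultures by SRB total-protein staining.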

[27] = read-out: Matrix Metallopeptidase 9 (MMP9), MMP9 (gene 4318); experiment: BSK_KF3CT_MMP9: BioMAP Diversity Plus: KF3CT Assay for Matrix Metallopeptidase 9 (MMP9) Biomarker Activity (AID 2283074); conditions: primary human keratinocytes with fibroblasts; actives raise or lower the signal
Procedure, shortened: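 Human keratinocyte and foreskin fibroblast co-culture exposed to chemicals for 24 h; MMP9 biomarker measured by ELISA, bidirectional fitting relative to DMSO; cytotoxicity tracked by SRB total protein staining in parallel cultures.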

CD40, CD40 (gene 958) = experiment: BSK_LPS_CD40: BioMAP Diversity Plus: LPS Assay for CD40 Biomarker Activity (AID 2283076); conditions: primary human HUVEC with PBMC; actives raise or lower the signal
Procedure, shortened: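 Cells were dosed, incubated 24 h, then assayed for CD40 by ELISA. Gain or loss of signal was analysed relative to DMSO controls. The culture paired human umbilical vein endothelium with peripheral blood mononuclear cells.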

Measured: outcome

CCCC[N+](CCCC)(CCCC)CCCC
inactive: [1] | [2] | [3] | [4] | [5] | [6] | [7] | [8] | [9] | [10] | [11] | [12] | [13] | [14] | [15] | [16] | [17] | [18] | [19] | [20] | [21] | [22] | [23] | [24] | [25] | [26] | [27] | CD40, CD40 (gene 958)
